Rows were chosen to be rich in hits. Some 9.9% of all compounds tested hit in one or more screens of this group.
KB-3-1 cytotox = kills parental KB-3-1 adenocarcinoma cells. KB-3-1 viability, CellTiter-Glo ATP luminescence, 72 h. Potency, µM (titrated, usually from 46.1 µM), most hits filed as cytotoxic. 400,000 compounds, 1.4% hits; further: nearly all actives have a fitted effect of over 60% in size
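Multi-concentration cytotoxicity screen in KB-3-1 cells grown in DMEM lacking phenol red with 10% FBS. After 72 h at 37 °C with compound, ATP-dependent luminescence was recorded.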
MCF10A rereplic = induces DNA re-replication in MCF 10a normal breast cells; 350,000 compounds, 2.9% hits; Potency, µM (doses to about 46.1 µM), usual class: activators; AID 624296; MCF 10A DNA re-replication, Hoechst nuclear intensity, 48 h; further: nearly all actives have a fitted effect of over 50% in size
SW480 rerep = DNA re-replication induction in SW480 cells. SW480 DNA re-replication, Hoechst DNA content imaging, 48 h. Potency, µM (top dose mostly 46.1 µM), actives largely listed as activators. 340,000 compounds, 1.8% hits. AID 624297; further: nearly all actives have a fitted effect of over 55% in size
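Readout is total intensity of Hoechst-stained nuclei, excited at 405 nm and collected at 500-530 nm. Compound treatment lasted 48 hr at 37 C in 5% CO2 before staining.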
KB-V1 cytotox = kills drug-selected multidrug resistant KB-V1 cells | 400,000 compounds, 3.4% hits | Potency, µM (series often up to 46.1 µM), actives largely listed as cytotoxic | KB-V1 MDR cells viability, CellTiter-Glo, 72 h | AID 1347076; further: nearly all actives have a fitted effect of over 60% in size
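Drug-selected KB-V1 cells, grown in DMEM lacking phenol red with 10% FBS, receive compound titrations; after three days at 37 degrees C, surviving cell ATP is quantified by CellTiter-Glo luminescence and responses normalized and curve-fitted.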
IL-1B inflam inh = inflammasome signaling inhibition, IL-1 beta readout. 360,000 compounds, 4.7% hits. activity change, % at 57.5 µM. THP-1 LPS/ATP IL-1B secretion, AlphaLISA, 16 h; hits give low values; in the data active means activity change below about -50%; inconclusive means mostly about -30% to -49%
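THP-1 cells pretreated 1 hr with compounds (up to 57.5 uM final), then stimulated with LPS (250 ng/mL final) plus ATP (1.25 mM final); secreted IL-1B measured by AlphaLISA after 16 hr, decreased signal indicating inhibition.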
A number is an active result. Unless noted, the call rests on the fitted dose curve; in most records, active means well fitted curve in the direction sought with a large enough effect; inconclusive means small, poorly fitted or top-dose-only effect, or another doubt; inactive means no such curve, though single readings can be large; an effect the other way counts as inactive or inconclusive.

For Cc1ccccc1NC(=O)/C=C/c1ccc([N+](=O)[O-])s1 the results were KB-3-1 cytotox inconclusive, MCF10A rereplic 1.6µM, SW480 rerep 0.16µM, KB-V1 cytotox inconclusive and IL-1B inflam inh -102.
Screening O=C1NC[C@@H](Cc2cccc3ccccc23)N(CCc2cc(C(F)(F)F)cc(C(F)(F)F)c2)C1=O returned KB-3-1 cytotox inactive, MCF10A rereplic inconclusive, SW480 rerep inactive, KB-V1 cytotox inactive and IL-1B inflam inh -51.
`Cc1cc2ccccc2n1CCNC(=O)C1CCCC1` gave KB-3-1 cytotox inactive, MCF10A rereplic inactive, SW480 rerep inactive, KB-V1 cytotox 18.4µM and IL-1B inflam inh inactive.
For S=C(Nc1cccc(Cl)c1)N(CCCN1CCCC1)Cc1cccn1Cc1ccc(Cl)cc1 the results were KB-3-1 cytotox inconclusive, MCF10A rereplic inconclusive, SW480 rerep inactive, KB-V1 cytotox 12µM and IL-1B inflam inh -101.
`O=C1c2ccccc2C(=O)c2c1cccc2N1CCOCC1` gave KB-3-1 cytotox inactive, MCF10A rereplic inactive, SW480 rerep inactive, KB-V1 cytotox inactive and IL-1B inflam inh -80.6.
Screening CC(=O)Nc1ccc(-c2ccnc3c2CC(C(=O)NCC2CC2)O3)cc1 (centres undefined) returned KB-3-1 cytotox inconclusive, KB-V1 cytotox inactive and IL-1B inflam inh inactive.
`Cc1ccc(NC(=O)CSC2=C(C#N)C(c3ccco3)CC(=O)N2)cc1` (centres undefined) gave KB-3-1 cytotox inconclusive, MCF10A rereplic inactive, SW480 rerep inactive, KB-V1 cytotox inconclusive and IL-1B inflam inh inactive.
CCn1c2ccccc2c2nnc(SCC(=O)NC(CC(C)C)C(=O)OC)nc21 (centres undefined) was read as KB-3-1 cytotox inactive, MCF10A rereplic inactive, SW480 rerep inactive, KB-V1 cytotox 5.17µM and IL-1B inflam inh inactive.
CC(=O)C1=C(c2ccc(Br)cc2)C(=O)c2ccccc2C1=O was read as KB-3-1 cytotox inconclusive, MCF10A rereplic 7.3µM, SW480 rerep 8.2µM, KB-V1 cytotox 7.3µM and IL-1B inflam inh -97.
Screening COc1ccc(NC(=O)CSc2cc(C(=O)c3nccn3C)c3ccccc3n2)cc1 returned KB-3-1 cytotox inactive, MCF10A rereplic inactive, SW480 rerep inactive, KB-V1 cytotox inconclusive and IL-1B inflam inh inconclusive.
For CCN(CC(=O)NC1CCS(=O)(=O)C1)C(C)C(=O)Nc1ccc(F)cc1 (centres undefined) the results were KB-3-1 cytotox inactive, MCF10A rereplic inactive, SW480 rerep inactive, KB-V1 cytotox inactive and IL-1B inflam inh inactive.
For O=C1NC(=O)C(=C2CCOC2=O)N1 the results were KB-3-1 cytotox inactive, KB-V1 cytotox inactive and IL-1B inflam inh inactive.
`COc1ccc(CN(CC2CCC(C(=O)O)CC2)C(=S)Nc2ccc(C)c(Cl)c2)cc1` (centres undefined) gave KB-3-1 cytotox inactive, MCF10A rereplic inactive, SW480 rerep inactive, KB-V1 cytotox inactive and IL-1B inflam inh inactive.
O=[N+]([O-])c1ccc(N2CCOCC2)cc1NC(c1ccccc1)c1ccccc1 was read as KB-3-1 cytotox inactive, MCF10A rereplic inactive, SW480 rerep inactive, KB-V1 cytotox 16µM and IL-1B inflam inh inactive.
COC(=O)c1ccccc1S(=O)(=O)N1CCC(C(=O)OCc2cccc(OC)c2OC)CC1 was read as KB-3-1 cytotox inactive, MCF10A rereplic inactive, SW480 rerep inactive, KB-V1 cytotox inactive and IL-1B inflam inh inactive.
For COc1ccccc1C(=O)Nc1ccc2c(c1)CN(C(=O)CSC)CC2 the results were KB-3-1 cytotox 26µM, MCF10A rereplic 12µM, SW480 rerep inconclusive, KB-V1 cytotox inactive and IL-1B inflam inh inactive.
For COc1ccc(NS(=O)(=O)c2ccc3[nH]c4c(c3c2)CCCCC4)cc1 the results were KB-3-1 cytotox inactive and KB-V1 cytotox inactive.
For O=C(NCCN1CCOCC1)c1cc(-c2ccc(Cl)cc2)on1 the results were KB-3-1 cytotox inactive, MCF10A rereplic inactive, SW480 rerep inactive, KB-V1 cytotox 21µM and IL-1B inflam inh inactive.
Screening CS(=O)(=O)c1[nH]nc(-c2cccc(Cl)c2)c1C#N returned KB-3-1 cytotox inactive, MCF10A rereplic inactive, SW480 rerep inactive and KB-V1 cytotox inactive.
`CC(C)(C)C(=O)N1CCN(c2ccc3c(c2)C2CC3CCN2C(=O)OCc2ccccc2)CC1` (centres undefined) gave KB-3-1 cytotox inactive, KB-V1 cytotox inactive and IL-1B inflam inh inactive.
`CCc1c(-c2ccc(Cl)cc2)ncn1Cc1cccc(-c2ccccc2)c1` gave KB-3-1 cytotox inconclusive, KB-V1 cytotox inconclusive and IL-1B inflam inh inactive.
For O=C(Nc1cccc(Cl)c1N1CCCCC1)c1ccc2c(c1)OCCO2 the results were KB-3-1 cytotox inactive, MCF10A rereplic inconclusive, SW480 rerep inactive, KB-V1 cytotox inactive and IL-1B inflam inh inactive.
For Cc1cc2oc(C(=O)Nc3ccc(S(=O)(=O)N4CCC(C)CC4)cc3)cc(=O)c2cc1C the results were KB-3-1 cytotox inactive and KB-V1 cytotox inconclusive.
CC(C)C[C@@H](COCc1cccc(Cl)c1)N1CCN(C(=O)c2ccc(C(F)(F)F)cc2)CCC1=O was read as KB-3-1 cytotox inconclusive, KB-V1 cytotox inconclusive and IL-1B inflam inh -50.
For COc1cc(/C=N/Nc2ccc(C(F)(F)F)cn2)ccc1O the results were KB-3-1 cytotox inactive, MCF10A rereplic inactive, SW480 rerep inactive, KB-V1 cytotox inactive and IL-1B inflam inh inactive.
`Cc1cccc(/C=C/C(=O)c2cc(Br)ccc(=O)c2O)c1` gave KB-3-1 cytotox inconclusive, MCF10A rereplic 10µM, SW480 rerep inconclusive, KB-V1 cytotox inconclusive and IL-1B inflam inh inconclusive.
For O=Cc1cc2c(cc1[B-](F)(F)F)OCO2 the results were KB-3-1 cytotox inactive, MCF10A rereplic inactive, SW480 rerep 16µM, KB-V1 cytotox inactive and IL-1B inflam inh inactive.
COc1ccc2c(C)cc(=O)oc2c1 was read as KB-3-1 cytotox inactive, MCF10A rereplic inactive, SW480 rerep inconclusive, KB-V1 cytotox inactive and IL-1B inflam inh inactive.
`C=C1C(=O)[C@]23C[C@H]1CC[C@H]2[C@]1(C)[C@@H](OC(C)=O)CC[C@@](C)(C(=O)O)[C@H]1C[C@@H]3O` gave KB-3-1 cytotox inconclusive, KB-V1 cytotox inactive and IL-1B inflam inh -78.
For CC1=CN2C(=N)/C(=C/c3ccc(Sc4ccc(Cl)cc4)o3)C(=O)N=C2S1 the results were KB-3-1 cytotox inactive, MCF10A rereplic inconclusive, SW480 rerep inactive, KB-V1 cytotox inactive and IL-1B inflam inh -69.
`COc1cccc(C(NC(C)=O)c2nc(-c3cccc(F)c3)cs2)c1` (centres undefined) gave KB-3-1 cytotox inactive, KB-V1 cytotox inactive and IL-1B inflam inh inactive.
`O=C1Nc2cc(C(=O)NCCN3CCCCCC3)ccc2S/C1=C/c1ccccc1F` gave KB-3-1 cytotox inactive, KB-V1 cytotox inconclusive and IL-1B inflam inh -101.7.
For Cc1ccc(CNC(=O)C2CCN(c3nc4ccccc4n(C)c3=O)CC2)cc1 the results were KB-3-1 cytotox inactive and KB-V1 cytotox inactive.
